Screens deposited in PubChem by Corson Lab, School of Medicine, Indiana University.
The entries come from a sample that favours hits as a whole.
FECH block – inhibitors of human ferrochelatase. 3.3% of 20,000 active. calls only at 10 µM (by protocol). P22830. AID 1671448. purified FECH, Ni-mesoporphyrin absorbance 550 nm;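 active = enzyme reaction rate more than 3 SD below the solvent-only control wells on the same plate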;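 note: lower slope than DMSO wells means FECH inhibition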
Target sequence (P22830 whole entry, looked up): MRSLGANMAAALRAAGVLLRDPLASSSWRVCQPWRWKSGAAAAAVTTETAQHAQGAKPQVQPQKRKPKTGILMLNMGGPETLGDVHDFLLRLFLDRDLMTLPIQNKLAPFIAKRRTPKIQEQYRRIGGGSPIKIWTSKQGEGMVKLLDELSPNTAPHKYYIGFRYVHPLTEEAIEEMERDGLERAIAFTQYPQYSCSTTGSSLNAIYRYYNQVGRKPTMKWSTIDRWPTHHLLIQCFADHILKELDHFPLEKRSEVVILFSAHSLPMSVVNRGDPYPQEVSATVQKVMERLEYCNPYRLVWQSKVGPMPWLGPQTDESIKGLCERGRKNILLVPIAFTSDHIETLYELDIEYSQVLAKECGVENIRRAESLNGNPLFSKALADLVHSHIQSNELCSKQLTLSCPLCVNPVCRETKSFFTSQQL
* = called active by the depositor; i = inactive; + = active, no number.

SMILES	FECH block
c1cc(-c2ccc(-c3nccn3-c3ccc4cn[nH]c4c3)o2)[nH]n1	i
Clc1ccccc1CCNc1ncnc2oc3c(c12)CCCC3	+
Cn1nc(-c2cccs2)cc1C(=O)NCCc1nc(-c2ccccn2)no1	i
COc1ccccc1-n1nc(C(C)C)nc1Cc1cc(C)no1	i
NS(=O)(=O)c1ccc(NC(=O)c2ccc(=O)n(Cc3ccc(Cl)cc3)c2)cc1	i
COCCNC(=O)c1[nH]cnc1C(=O)NC1CCCCC1	i
CCNC(=O)N1CCC(NC(=O)c2ccc(OCC)o2)CC1	i
Cc1cc(C)n2nc(CN(C(=O)C(C)C)c3ccc(Cl)cc3)nc2n1	i
Cc1nc2nc(-c3ccccc3)nn2c(Sc2ccccc2NC(=O)c2ccccc2)c1C	i
Cc1ccc(NC(=O)CSc2cc(N3CCCCC3)ncn2)cc1F	i
Cc1cccc(OCC(=O)Nc2cc(N3CCCS3(=O)=O)ccc2C)c1	+
Cc1ccccc1N1CCCN(Cc2nc[nH]c2C)CC1	i
Cc1nc2nc[nH]n2c(=O)c1NC(=O)Nc1cccc(C(F)(F)F)c1	i
COc1ccc(-c2ccc3nc(CO)[nH]c3c2)cc1Cl	i
CCOc1ccccc1C(=O)Nc1ccccc1Sc1c(CC)c(C)nc2ncnn12	i
O=C(CN1CCN(Cc2ccc(F)cc2Cl)S1(=O)=O)Nc1ccc(F)cc1F	i
CC(=O)c1c(C)cc(C)c(CN2CCN(C)C3(CCN(C)CC3)C2)c1C	i
CCc1nc(NC(=O)NCCc2nc(-c3ccccc3)cs2)nn1C	i
CCCc1c(C)nc2ncnn2c1Sc1ccc(NC(=O)c2ccc(F)cc2)cc1	i
COc1ccc(Cl)cc1S(=O)(=O)N1CCC(n2c(C(F)(F)F)nc3cccnc32)CC1	i
COCc1nc2cccnc2n1C1CCN(S(=O)(=O)c2ccc3c(c2)CCCC3)CC1	i
O=C(NCCOCCO)C(=O)NCc1n[nH]c(=O)c2ccccc12	i
C=CCN(c1nc2nc(C)cc(C)n2n1)S(=O)(=O)c1ccccc1	i
CC(=O)Nc1ccc(S(=O)(=O)N2CCN(c3nc(C)cc(N4CCOCC4)n3)CC2)cc1	i
COc1cc(C(=O)N(Cc2nc3nc(C)cc(C)n3n2)c2cccc(C)c2)cc(OC)c1OC	i
SMILES	FECH block
CCCc1c(C)nc2ncnn2c1Sc1ccccc1NC(=O)c1ccc(C(C)(C)C)cc1	+
CC(C(=O)NCc1cccnc1Oc1ccccc1F)n1cccc1 (stereo not drawn)	i
CCOc1ccccc1NCc1nc2nc(C)c(Cc3ccc(Cl)cc3)c(=O)n2[nH]1	+
COc1ccc(NC(=O)CC(=O)N2CCN(C)C3(CCN(C)CC3)C2)cc1	+
Cc1cccc(N(CC(=O)N(C)Cc2n[nH]c3c2CCCCC3)S(C)(=O)=O)c1	i
CCN1C(SCC(=O)Nc2cc(C)cc(C)c2)=NS(=O)(=O)c2ccccc21	+
COc1ccc2cc(C3CN(C(=O)c4cc(N)n[nH]4)CCO3)ccc2c1 (stereo not drawn)	i
Cc1cc(C)cc(Nc2nc(NCC3CCCO3)nc3c2cnn3-c2ccccc2)c1 (stereo not drawn)	i
Cc1cccc(CN2CC=C(C(=O)Nc3ccccc3)CC2)c1	i
Cc1cc(C)cc(Oc2cc(SCC(=O)Nc3ccc(F)cc3Cl)ncn2)c1	+
Cc1ccc(N2C(=O)CCS2(=O)=O)cc1S(=O)(=O)N1CCN(c2ccccc2)CC1	i
Cc1ccccc1-c1nc2nc(CNCc3ccccc3)cc(=O)n2[nH]1	+
CCCc1nc2nc(CC)[nH]n2c(=O)c1N	i
C=CCNC(=O)COc1nc(CC)nc2onc(-c3ccc(F)cc3)c12	i
CCc1cnc(N2CCCC(C(=O)c3cc(F)ccc3F)C2)nc1 (stereo not drawn)	i
COc1ccc(Nc2nc(NCCCOC(C)C)nc3c2cnn3-c2ccccc2)cc1	i
COc1ccc(NC(=O)CN2CCCN(Cc3ccc(Cl)cc3)S2(=O)=O)cc1Cl	+
CSc1ccc2c(C)cc(NCCN3CCCC(C(N)=O)C3)nc2c1 (stereo not drawn)	i
COc1cc(OC)c(Nc2c(-c3ccc4c(c3)CCCC4)c(=O)c2=O)cc1Cl	i
CCC(=O)Nc1cccc(C(=O)NCc2sc(C)nc2CC)c1	+
Cc1cnn(CC2CCN(C(=O)c3cn[nH]n3)CC2)c1	i
CC(=O)Nc1ccc(S(=O)(=O)N2CCN(c3nc(C)cc(N4CCCC4)n3)CC2)cc1	i
O=C(CSc1ccncc1)N1CCCC(c2ccccc2)C1 (stereo not drawn)	i
CCc1csc(CNC(=O)c2ncc[nH]2)n1	+
COCC(c1ccnn1C)n1cc(-c2ccc3c(c2)OCCO3)nn1 (stereo not drawn)	i
COc1ccc(-c2cc3n(n2)CCC(=O)N3Cc2ccc(C(=O)Nc3ccc(F)cc3)cc2)cc1	i
CCc1nc(OCC(=O)NCc2ccccn2)c2c(-c3ccc(F)cc3)noc2n1	i
